Results: PubChem BioAssay AID624123 (The Scripps Research Institute Molecular Screening Center, 2012)
A number with no mark means an inactive call. How the calls were made is not given here.

Experiment: quenching of GFP signal – biochemical, fluorescence, dose response, round 1, artefact control for Rin1-Abl interaction inhibitor project, late-stage follow-up (AID 624123)
Details: GFP fluorescence interference/quenching counterscreen

SMILES | IC50
COc1ccc(C(=O)N2CCC(C(=O)Nc3ccc(CC(=O)Nc4ccc(C(=O)N(C)C5CC5)cc4)cc3)CC2)cc1 | > 67.5 µM
CN(C(=O)c1ccc(NC(=O)Cc2ccc(NC(=O)C3CCN(C(=O)c4ccc(F)cc4)CC3)cc2)cc1)C1CC1 | > 67.5 µM
CN(C(=O)c1ccc(NC(=O)Cc2ccc(NC(=O)C3CCN(C(=O)c4cccc(F)c4)CC3)cc2)cc1)C1CC1 | > 67.5 µM
CN(C(=O)c1ccc(NC(=O)Cc2ccc(NC(=O)C3CCN(C(=O)c4ccccc4)CC3)cc2)cc1)C1CC1 | > 67.5 µM
